Experimental findings from PubChem BioAssay (NCI) are described below.

Test systems include SK-MEL-2 melanoma; EKVX NSCLC; SN12C renal; UO-31 renal; TK-10 renal; ACHN renal; CAKI-1 renal; A498 renal; CCRF-CEM leukemia; MOLT-4 leukemia.
Holding throughout (experiment): NCI-60 one-dose screen, 48 h (100 = growth as untreated, 0 = no growth, -100 = all killed)
Settings in all cases: 10 µM unless noted

The panel holds about 83,000 compounds, 20% with a hit somewhere; the sample as a whole holds those more often.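 Percent growth is the endpoint: 0 to 100 indicates growth inhibition (40 means 60% inhibition), 0 means no net growth, and negative values indicate cell death.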 Values without a mark were called inactive. Active and inactive are the calls of the source. Rule for the calls: active = growth percent below 10; inactive = the rest.

For `COc1cc(/C=C/c2cc(/C=C/c3ccc(O)c(OC)c3)n(C(=O)Nc3ccc(Cl)cc3)n2)ccc1O`, the growth in the assay with SK-MEL-2 melanoma was -23.5% (active); with EKVX NSCLC it was 16.9%; in the assay on SN12C renal, 9% (active); in the assay on UO-31 renal, 2.71% (active); in the assay with TK-10 renal, 23.1%; with ACHN renal, 9.29% (active). Besides, the growth was 0.131% (active) in the assay with CAKI-1 renal, -0.596% (active) in the assay on A498 renal, 4.45% (active) in the assay with CCRF-CEM leukemia and -2% (active) in the assay on MOLT-4 leukemia.

In the case of `Cc1cc2oc(/C=C/c3ccccc3)cc(=O)c2c(C)c1Cl`, the growth in the assay on SK-MEL-2 melanoma is 103%; with EKVX NSCLC, 101%; with SN12C renal, 99.1%; in the assay on UO-31 renal it was 94.4%; in the assay on TK-10 renal it was 91.6%; in the assay on ACHN renal, 110%. Further, the growth was 84.6% with CAKI-1 renal, 142% with A498 renal, 99.2% with CCRF-CEM leukemia and 62.6% in the assay with MOLT-4 leukemia.

In the case of `CN(C)/C(N)=N/N=C(\c1ccccc1)c1ccccn1`, the growth in the assay with SK-MEL-2 melanoma was 106%; with EKVX NSCLC, 112%; with SN12C renal, 99.4%; with UO-31 renal, 83.6%; with TK-10 renal, 94.6%; with ACHN renal, 95.7%. Moreover, the growth in the assay on CAKI-1 renal was 97.1%; with A498 renal, 105%; in the assay on CCRF-CEM leukemia, 81.4%; in the assay with MOLT-4 leukemia it was 91.5%.

With `CCN(CC)C(=O)CC1=C(C)/C(=C/c2[nH]c(-c3ccc[nH]3)cc2OC)N=C1C`, the growth in the assay with SK-MEL-2 melanoma is -36.1% (active); in the assay with EKVX NSCLC, 32.7%; in the assay with SN12C renal, 29.1%; with UO-31 renal it was -59.3% (active); in the assay with TK-10 renal, 28.2%; in the assay with ACHN renal, 1.61% (active). Also, the growth in the assay with CAKI-1 renal is -8.05% (active); with A498 renal, -8.32% (active); in the assay on CCRF-CEM leukemia it was 25.8%; with MOLT-4 leukemia, 12.4%.

On to `COc1cc(/C=N/NC(=O)c2ccc(-n3cc(-c4ccccc4)nn3)cc2)cc(OC)c1OC`, for which the growth in the assay with SK-MEL-2 melanoma is 98%; in the assay on EKVX NSCLC, 91.1%; in the assay with SN12C renal it was 80%; with UO-31 renal, 88.2%; in the assay on TK-10 renal, 99.2%; with ACHN renal, 70.7%. For the same molecule, the growth in the assay on CAKI-1 renal is 65.3%; in the assay with A498 renal, 71.1%; with CCRF-CEM leukemia, 55.1%; with MOLT-4 leukemia it was 78.3%.

For the molecule `CCCCCc1ccc(S(=O)(=O)Nc2cc(-c3csc(NC(C)=O)n3)ccc2N2CCN(C)CC2)cc1`, the growth in the assay with SK-MEL-2 melanoma is 81.3%; in the assay with EKVX NSCLC, 78.2%; with SN12C renal, 61.4%; in the assay with UO-31 renal it was 49.4%; in the assay on TK-10 renal it was 99.3%; with ACHN renal, 54.6%. Besides, the growth in the assay on CAKI-1 renal was 64.1%; in the assay on A498 renal, 66.2%; in the assay with CCRF-CEM leukemia, 29.8%; in the assay on MOLT-4 leukemia, 12.4%.

`Nc1cc(-c2ccc(Cl)cc2)nn1-c1nnc(/C=C/c2ccco2)c(=O)[nH]1`: the growth in the assay with SK-MEL-2 melanoma is 87.9%; in the assay on EKVX NSCLC it was 41.7%; in the assay with SN12C renal, 68.2%; with UO-31 renal it was 3.92% (active); with TK-10 renal, 51.2%; with ACHN renal, 29.4%. For the same molecule, the growth in the assay on CAKI-1 renal is 1.03% (active); in the assay on A498 renal, 33.8%; in the assay on CCRF-CEM leukemia, 33.9%; with MOLT-4 leukemia it was 44.4%.

Consider `CCn1cc(C(=O)O)c(=O)c2cc(F)c(N3CCN(CC(=O)Nc4ccccc4)C(C)C3)c(F)c21` (stereo not given), for which the growth with SK-MEL-2 melanoma was 122%; in the assay on EKVX NSCLC, 104%; in the assay with SN12C renal, 103%; with UO-31 renal it was 76.5%; in the assay with TK-10 renal, 108%; in the assay with ACHN renal it was 97.8%. Besides, the growth was 87% with CAKI-1 renal, 73.4% with A498 renal, 96.7% in the assay with CCRF-CEM leukemia and 107% in the assay with MOLT-4 leukemia.

Turning to `COc1ccc(C2CC(c3ccccc3)=NN2C(=O)c2cc(OC)c(OC)c(OC)c2)cc1O` (stereo not given), the growth is 76.5% in the assay on SK-MEL-2 melanoma; 46.7% in the assay with EKVX NSCLC; 37.5% in the assay on SN12C renal; 30.3% in the assay on UO-31 renal; 63.2% with TK-10 renal; 37.5% in the assay on ACHN renal. Besides, the growth was 52.9% in the assay on CAKI-1 renal, 17.3% in the assay on A498 renal, 17.9% in the assay with CCRF-CEM leukemia and 18.9% in the assay with MOLT-4 leukemia.

Turning to `O=[N+]([O-])c1c(O)c(Cl)cc(Cl)c1Cl`, the growth with SK-MEL-2 melanoma was 113%; in the assay on EKVX NSCLC, 107%; in the assay on SN12C renal it was 101%; in the assay with UO-31 renal, 93.6%; in the assay with TK-10 renal, 96.8%; in the assay with ACHN renal, 103%. The growth in the assay on CAKI-1 renal is 102%; in the assay on A498 renal it was 110%; with CCRF-CEM leukemia, 106%; in the assay with MOLT-4 leukemia it was 100%.

As for `O=S(=O)(Nc1ccc2ccccc2c1)c1ccc(-c2cnc(C3CC3)o2)cc1`, the growth with SK-MEL-2 melanoma was 40.2%; in the assay with EKVX NSCLC it was 41.9%; in the assay on SN12C renal, 44.9%; with UO-31 renal, 42.5%; with TK-10 renal, 61.9%; in the assay on ACHN renal it was 36.2%. Besides, the growth in the assay on CAKI-1 renal was 28.9%; in the assay with A498 renal, 3.93% (active); in the assay with CCRF-CEM leukemia, 10.7%; with MOLT-4 leukemia it was 20.2%.

With `COc1ccccc1S(=O)(=O)Nc1ccc2c3c(cc(CCC(=O)NCCCCNc4cccc5c4C(=O)N(C4CCC(=O)NC4=O)C5=O)cc13)C(=O)N2C` (stereo not given), the growth is 11% in the assay on SK-MEL-2 melanoma; 71% with EKVX NSCLC; 7.95% (active) with SN12C renal; 55.2% in the assay with UO-31 renal; 58% in the assay with TK-10 renal; 92.4% with ACHN renal. For the same molecule, the growth was 37.5% with CAKI-1 renal, 15.6% in the assay with A498 renal, -0.604% (active) with CCRF-CEM leukemia and 0.837% (active) with MOLT-4 leukemia.

With `Cc1cc(O)cc(-c2nn(C)cc2-c2cc(N3CCOCC3)nc(-c3cccnc3)n2)c1`, the growth is 51.5% with SK-MEL-2 melanoma; 52.3% in the assay on EKVX NSCLC; 32.3% in the assay with SN12C renal; 30.5% in the assay on UO-31 renal; 51.6% in the assay with TK-10 renal; 37.9% in the assay on ACHN renal. In addition, the growth was 43.9% in the assay with CAKI-1 renal, -36.3% (active) with A498 renal, 24.3% in the assay on CCRF-CEM leukemia and 26.8% with MOLT-4 leukemia.

In the case of `CCOC(=O)/C=C1\S/C(=N\Nc2cc(=O)[nH]c3ccc(Br)cc23)N(c2ccccc2)C1=O`, the growth is 99.3% in the assay with SK-MEL-2 melanoma; 97.2% in the assay with EKVX NSCLC; 78.9% with SN12C renal; 60.1% with UO-31 renal; 90.8% with TK-10 renal; 73% in the assay on ACHN renal. Also, the growth in the assay on CAKI-1 renal is 69.9%; with A498 renal, 95.6%; with CCRF-CEM leukemia, 10.5%; with MOLT-4 leukemia, 21.4%.

With `C#COc1cccc(Nc2ncnc3cc(NC(=O)[C@H](C)Cl)ccc23)c1`, the growth with SK-MEL-2 melanoma was 9.63% [6.25 µM] (active); with EKVX NSCLC it was 20.3% [6.25 µM]; in the assay with SN12C renal it was 10.6% [6.25 µM]; with UO-31 renal it was 27.1% [6.25 µM]; in the assay on TK-10 renal, 9.65% [6.25 µM] (active); in the assay with ACHN renal, 17.1% [6.25 µM]. For the same molecule, the growth was 26.2% [6.25 µM] in the assay with CAKI-1 renal, 2.08% [6.25 µM] (active) with A498 renal, 102% [6.25 µM] in the assay on CCRF-CEM leukemia and 98.6% [6.25 µM] in the assay with MOLT-4 leukemia.

Regarding `COc1ccc(C(=O)Nc2ncc(Cc3ccc(Cl)cc3)s2)cc1`, the growth with SK-MEL-2 melanoma is 23.9%; in the assay with EKVX NSCLC it was 36.5%; in the assay with SN12C renal, 24.8%; in the assay with UO-31 renal it was 37.4%; in the assay on TK-10 renal, 58.9%; in the assay with ACHN renal, 25.6%. The growth was 18.4% with CAKI-1 renal, -18.5% (active) in the assay on A498 renal, 14.5% in the assay with CCRF-CEM leukemia and 12.3% in the assay with MOLT-4 leukemia.

With `Cc1ccc2c(c1)nc(C)n2-c1ncnc2c1CC(C)c1cc(O)ccc1N2C` (stereo not given), the growth was 21.4% with SK-MEL-2 melanoma; 44.2% in the assay on EKVX NSCLC; 52.3% with SN12C renal; 47.9% with UO-31 renal; 56.1% with TK-10 renal; 49.5% with ACHN renal. The growth is 42.4% in the assay on CAKI-1 renal, 6.65% (active) in the assay on A498 renal, 9.39% (active) with CCRF-CEM leukemia and 13.4% in the assay with MOLT-4 leukemia.

Consider `CCOC(=O)C1=C(CCl)N(C)C(=O)NC1c1ccc2c(c1)OCO2` (stereo not given), for which the growth in the assay on SK-MEL-2 melanoma is 58.8%; in the assay with EKVX NSCLC, 71.9%; with SN12C renal, 58.6%; in the assay with UO-31 renal, 69.5%; with TK-10 renal it was 45.2%; in the assay on ACHN renal, 49.5%. Besides, the growth in the assay on CAKI-1 renal was 36.7%; in the assay on A498 renal, 55.8%; in the assay with CCRF-CEM leukemia, 12%; with MOLT-4 leukemia, 53.2%.

Consider `CN(C)c1ccc([C@@H](C(=O)Nc2cccc([N+](=O)[O-])c2)N(C(=O)c2cc3ccccc3[nH]2)c2cccc([N+](=O)[O-])c2)cc1`, for which the growth in the assay on SK-MEL-2 melanoma was 113%; with EKVX NSCLC it was 90.7%; in the assay on SN12C renal it was 97.8%; with UO-31 renal it was 67.6%; with TK-10 renal, 117%; in the assay on ACHN renal, 93.3%. The growth in the assay with CAKI-1 renal was 92.5%; in the assay with A498 renal it was 70.5%; with CCRF-CEM leukemia it was 96.1%; in the assay with MOLT-4 leukemia it was 92%.

Turning to `Cc1cc(=O)oc2cc(Oc3nc(Br)cn4c(Br)cnc34)ccc12`, the growth is 78% in the assay with SK-MEL-2 melanoma; 75.6% in the assay with EKVX NSCLC; 75.8% in the assay with SN12C renal; 58.8% with UO-31 renal; 114% in the assay with TK-10 renal; 65.8% in the assay on ACHN renal. The growth in the assay on CAKI-1 renal is 95.7%; in the assay with A498 renal, 97.4%; in the assay with CCRF-CEM leukemia it was 106%; in the assay on MOLT-4 leukemia, 87.5%.

As to `COc1ccc(-c2cc(-c3cc(OC)ccc3OC)nc(SCC(C)=O)c2C#N)cc1`, the growth in the assay on SK-MEL-2 melanoma was 78.6%; in the assay with EKVX NSCLC it was 51.6%; with SN12C renal, 76.7%; in the assay on UO-31 renal it was 41.1%; in the assay on TK-10 renal it was 101%; in the assay on ACHN renal, 56.5%. Besides, the growth with CAKI-1 renal was 40.6%; in the assay on A498 renal, 39%; in the assay on CCRF-CEM leukemia, 69.2%; in the assay with MOLT-4 leukemia, 37.9%.
